Outcome and Potency data for 36 compounds are collected here from PubChem BioAssay (NCATS).

Inconclusive results are not listed. Entries that show only a call come without a potency. Calls of active or inactive are those of the source. Calls follow the shape of the dose curve; as a rule, active = well fitted curve in the direction sought with a large enough effect; inconclusive = small, poorly fitted or top-dose-only effect, or another doubt; inactive = no such curve, though single readings can be large; an effect the other way counts as inactive or inconclusive.

In experiment [1] the target is Methanococcus maripaludis chaperonin (MmCpn) (UniProt Q6LX38). As to the kind of experiment: High-Throughput Screening for Modulators of Cytosolic Chaperonin Activity: MmCpn Primary Screen (AID 488978).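 Also: 50 nM MmCpn enzyme hydrolysing 30 µM ATP at 37 °C.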 The gist of the method: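 Steps: chaperonin 50 nM final; add compound, 5 min RT; start with ATP, 30 uM final; hold 10 min at 37C; add ADP Transcreener HTRF reagent, 5 min; read ex 320, em 590 and 665 nm.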
Methanococcus maripaludis chaperonin (MmCpn), sequence (Q6LX38 1-543): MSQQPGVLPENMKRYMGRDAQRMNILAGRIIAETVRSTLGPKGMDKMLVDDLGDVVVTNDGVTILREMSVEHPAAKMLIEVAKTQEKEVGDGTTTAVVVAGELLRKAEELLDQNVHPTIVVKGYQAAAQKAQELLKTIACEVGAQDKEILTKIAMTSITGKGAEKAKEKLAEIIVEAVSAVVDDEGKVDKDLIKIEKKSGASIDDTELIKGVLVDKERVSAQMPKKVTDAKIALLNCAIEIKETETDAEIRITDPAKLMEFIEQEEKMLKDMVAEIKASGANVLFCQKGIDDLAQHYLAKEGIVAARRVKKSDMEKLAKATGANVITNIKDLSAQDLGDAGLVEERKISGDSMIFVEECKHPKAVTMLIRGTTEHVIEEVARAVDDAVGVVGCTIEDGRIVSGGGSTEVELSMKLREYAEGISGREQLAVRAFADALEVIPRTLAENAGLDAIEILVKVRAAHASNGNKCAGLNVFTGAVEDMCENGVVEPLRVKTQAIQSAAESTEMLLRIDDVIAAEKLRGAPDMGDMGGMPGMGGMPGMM

Experiment [2] addresses D(1A) dopamine receptor (Homo sapiens) (UniProt P21728). As to the kind of experiment: HTS Assay for Allosteric Agonists of the Human D1 Dopamine Receptor: Primary Screen for Agonists (AID 488981). The gist of the method: (§1)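 Tetracycline-induced HEK293 Trex D1 cells with forced coupling to calcium, loaded with no-wash calcium dye; kinetic fluorescence read 180 s after compound addition for agonism, then a further 180 s after an EC20 dopamine challenge for potentiation.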

The target is the same in experiment [3]. The experiment in a line: HTS Assay for Allosteric Agonists of the Human D1 Dopamine Receptor: Primary Screen for Potentiators (AID 488982). Put shortly:
as §1

Experiment [4] has the same target. The experiment in a line: HTS Assay for Allosteric Agonists of the Human D1 Dopamine Receptor: Primary Screen for Antagonists (AID 488983).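 Also: calcium flux response to an EC80 dopamine challenge measured with no-wash dye; nearly all actives have a fitted effect of over 65% in size.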 Put shortly:
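Cells are induced with tetracycline and incubated overnight at 30 C, then loaded with calcium dye for 30 to 90 minutes at room temperature. Compound addition is followed by a 180 s read, then an EC80 dopamine addition and another 180 s read.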

Experiment [5] deals with ATP-dependent 6-phosphofructokinase (Trypanosoma brucei brucei) (UniProt O15648). As to the kind of experiment: qHTS Assay to Find Inhibitors of T. brucei phosphofructokinase: hit validation (AID 492961). Also: series mostly up to about 51 µM. Put shortly:
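Luminescence from ADP-Glo reports ADP generated as T. brucei PFK (1.25 nM) phosphorylates 0.5 mM fructose-6-phosphate using 0.1 mM ATP. Reactions ran 45 min at room temperature, pH 8.0.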
Background: In qHTS, concentration-response curves come from the screen itself.

Experiment [6] in a line: Validation screen for small molecules that induce genotoxicity in human embryonic kidney (HEK293T) cells expressing luciferase-tagged ELG1 (AID 493106). Put shortly:
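Luminescence from an ELG1-luciferase fusion serves as the read-out, rising when genetic stress elevates ELG1 protein. HEK293T reporter cells (2,000 per well) received 23 nL compound, incubated 16 hr at 37 °C, then ONE-Glo for 30 min at room temperature.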

Experiment [7] has as its target ATPase family AAA domain-containing protein 5 (Homo sapiens) (UniProt Q96QE3). As to the kind of experiment: Validation screen for small molecules that inhibit ELG1-dependent DNA repair in human embryonic kidney (HEK293T) cells expressing luciferase-tagged ELG1 (AID 493107).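 Also: cells co-treated with the DNA-damaging agent 5-fluorouridine alongside compound; series mostly up to about 46 µM; inhibitors lower the ELG1-luciferase luminescence signal; nearly all actives have a fitted effect of over 70% in size.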 Put shortly: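 Luminescence from ONE-Glo, developed 30 min at room temperature, served as read-out of ELG1-luciferase levels. Beforehand, reporter HEK293T cells received 5-fluorouridine plus test compound for 16 hr at 37 °C.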

Experiment [8] deals with Transient receptor potential cation channel subfamily V member 1 (Homo sapiens) (UniProt Q8NER1). As to the kind of experiment: HTS Assay for Compounds that Act as Enhancers of the Vanilloid Receptor 1 (AID 488979). Put shortly:
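TRPV1 cells loaded with Fluo-8 calcium dye; compound added and Ca2+ signal (ex 480/em 520 nm) followed 3 min, then capsaicin at EC20 added and read 2 more min to detect enhancement.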

In experiment [9] the target is Thyrotropin receptor (Homo sapiens) (UniProt P16473). As to the kind of experiment: qHTS Assay for Antagonists of the Thyroid Stimulating Hormone Receptor (AID 488980). Also: series mostly up to about 58 µM. Put shortly:
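Readout is cAMP by HTRF competition between cellular cAMP and cAMP-d2 for a cryptate-labelled antibody. Antagonism was assessed in TSHR-transfected HEK293 cells stimulated with 4 nM TSH (EC80, final) in the presence of RO 20-1724.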

Experiment [10] addresses Tyrosyl-DNA phosphodiesterase 1 (Homo sapiens) (UniProt Q9NUW8). As to the kind of experiment: Confirmation Assay for Inhibitors of Tyrosyl-DNA Phosphodiesterase (TDP1) (AID 489007). Also: potency is read from the fitted curve at half-maximal effect; nearly all actives have a fitted effect of over 40% in size. To be noted: recombinant human TDP1 enzymatic activity, dose-response. The gist of the method:
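Tdp1 1 nM + cpd, 15 min RT; add biotin/phosphotyrosine-FITC oligo 15 nM, 5 min RT; add AS donor/acceptor beads 10 ug/ml, 10 min RT; read AlphaScreen. No-enzyme wells = max signal.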

ATPase family AAA domain-containing protein 5 (Homo sapiens), sequence (Q96QE3 whole entry, looked up, the tested form may be a part): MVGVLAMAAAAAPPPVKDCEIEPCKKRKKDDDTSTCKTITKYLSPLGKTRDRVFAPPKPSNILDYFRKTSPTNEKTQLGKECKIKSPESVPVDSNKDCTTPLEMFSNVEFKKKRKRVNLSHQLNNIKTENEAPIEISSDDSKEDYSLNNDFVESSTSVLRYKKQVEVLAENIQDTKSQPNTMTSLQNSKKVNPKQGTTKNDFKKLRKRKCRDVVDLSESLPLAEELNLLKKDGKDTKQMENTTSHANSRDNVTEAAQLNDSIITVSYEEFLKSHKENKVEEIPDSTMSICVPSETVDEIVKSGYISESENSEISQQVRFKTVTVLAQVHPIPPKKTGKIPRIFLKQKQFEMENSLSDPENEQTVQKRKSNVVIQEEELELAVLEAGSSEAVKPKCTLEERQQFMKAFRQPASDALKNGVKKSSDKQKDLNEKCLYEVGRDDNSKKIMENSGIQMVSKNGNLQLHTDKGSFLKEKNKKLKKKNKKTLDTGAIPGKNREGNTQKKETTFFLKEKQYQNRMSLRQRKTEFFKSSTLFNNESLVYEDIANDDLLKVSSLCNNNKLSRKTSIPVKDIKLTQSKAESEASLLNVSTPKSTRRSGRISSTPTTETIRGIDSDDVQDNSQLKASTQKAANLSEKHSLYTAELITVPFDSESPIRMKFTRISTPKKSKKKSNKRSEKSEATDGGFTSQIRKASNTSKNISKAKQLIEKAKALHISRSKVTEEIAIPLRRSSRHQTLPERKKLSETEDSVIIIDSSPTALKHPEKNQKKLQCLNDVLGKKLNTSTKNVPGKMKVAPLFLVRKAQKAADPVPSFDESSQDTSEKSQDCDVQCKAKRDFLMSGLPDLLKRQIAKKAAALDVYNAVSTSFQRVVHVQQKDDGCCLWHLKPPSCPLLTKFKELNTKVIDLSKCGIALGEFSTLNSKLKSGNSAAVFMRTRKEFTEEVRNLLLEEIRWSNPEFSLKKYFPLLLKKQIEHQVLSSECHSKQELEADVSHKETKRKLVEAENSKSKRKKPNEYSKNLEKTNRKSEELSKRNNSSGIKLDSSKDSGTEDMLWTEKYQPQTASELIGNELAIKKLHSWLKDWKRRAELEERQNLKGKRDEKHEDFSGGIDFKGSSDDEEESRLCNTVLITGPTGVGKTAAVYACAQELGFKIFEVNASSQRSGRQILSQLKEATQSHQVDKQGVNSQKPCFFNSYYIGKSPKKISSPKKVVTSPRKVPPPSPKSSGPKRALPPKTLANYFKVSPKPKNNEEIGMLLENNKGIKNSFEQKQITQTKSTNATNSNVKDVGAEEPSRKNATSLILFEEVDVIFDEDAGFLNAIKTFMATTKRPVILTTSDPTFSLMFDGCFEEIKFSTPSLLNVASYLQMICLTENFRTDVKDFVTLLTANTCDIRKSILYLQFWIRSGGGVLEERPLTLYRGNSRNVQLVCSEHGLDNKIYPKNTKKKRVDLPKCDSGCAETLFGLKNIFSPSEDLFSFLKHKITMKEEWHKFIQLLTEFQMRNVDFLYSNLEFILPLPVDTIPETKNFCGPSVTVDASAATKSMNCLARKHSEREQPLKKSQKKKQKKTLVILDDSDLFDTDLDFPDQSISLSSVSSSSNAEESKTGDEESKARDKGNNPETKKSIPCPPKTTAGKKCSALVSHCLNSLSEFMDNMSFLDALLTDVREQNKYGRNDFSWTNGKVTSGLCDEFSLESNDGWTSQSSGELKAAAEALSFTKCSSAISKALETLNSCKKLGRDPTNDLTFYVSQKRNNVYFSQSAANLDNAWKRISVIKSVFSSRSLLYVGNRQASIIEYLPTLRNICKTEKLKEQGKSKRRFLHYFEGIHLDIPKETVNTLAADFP
D(1A) dopamine receptor (Homo sapiens), sequence (P21728 whole entry, looked up): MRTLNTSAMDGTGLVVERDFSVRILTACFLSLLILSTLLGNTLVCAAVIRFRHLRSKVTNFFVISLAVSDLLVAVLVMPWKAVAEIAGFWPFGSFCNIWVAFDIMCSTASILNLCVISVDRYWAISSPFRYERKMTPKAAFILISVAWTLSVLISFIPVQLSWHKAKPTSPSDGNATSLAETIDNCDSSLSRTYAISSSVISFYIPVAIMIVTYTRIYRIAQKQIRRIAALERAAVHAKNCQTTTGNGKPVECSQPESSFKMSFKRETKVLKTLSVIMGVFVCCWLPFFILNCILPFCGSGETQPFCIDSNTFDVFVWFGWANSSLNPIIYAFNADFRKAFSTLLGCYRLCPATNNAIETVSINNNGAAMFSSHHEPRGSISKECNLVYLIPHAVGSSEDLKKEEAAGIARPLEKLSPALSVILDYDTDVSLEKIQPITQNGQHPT
ATP-dependent 6-phosphofructokinase (Trypanosoma brucei brucei), sequence (O15648 whole entry, looked up): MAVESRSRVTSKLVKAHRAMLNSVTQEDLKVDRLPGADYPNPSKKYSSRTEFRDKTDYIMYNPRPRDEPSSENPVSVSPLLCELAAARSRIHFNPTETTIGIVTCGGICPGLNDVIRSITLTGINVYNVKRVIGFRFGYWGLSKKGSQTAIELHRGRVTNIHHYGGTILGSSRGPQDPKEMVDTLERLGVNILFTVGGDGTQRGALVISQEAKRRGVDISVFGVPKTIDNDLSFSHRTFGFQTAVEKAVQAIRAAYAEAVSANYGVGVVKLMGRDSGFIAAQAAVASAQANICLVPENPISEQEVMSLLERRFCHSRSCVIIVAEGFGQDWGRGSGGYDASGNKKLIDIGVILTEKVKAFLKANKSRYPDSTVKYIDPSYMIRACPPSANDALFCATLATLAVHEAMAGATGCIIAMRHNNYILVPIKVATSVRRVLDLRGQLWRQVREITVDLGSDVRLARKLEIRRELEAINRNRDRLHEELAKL
Transient receptor potential cation channel subfamily V member 1 (Homo sapiens), sequence (Q8NER1 whole entry, looked up): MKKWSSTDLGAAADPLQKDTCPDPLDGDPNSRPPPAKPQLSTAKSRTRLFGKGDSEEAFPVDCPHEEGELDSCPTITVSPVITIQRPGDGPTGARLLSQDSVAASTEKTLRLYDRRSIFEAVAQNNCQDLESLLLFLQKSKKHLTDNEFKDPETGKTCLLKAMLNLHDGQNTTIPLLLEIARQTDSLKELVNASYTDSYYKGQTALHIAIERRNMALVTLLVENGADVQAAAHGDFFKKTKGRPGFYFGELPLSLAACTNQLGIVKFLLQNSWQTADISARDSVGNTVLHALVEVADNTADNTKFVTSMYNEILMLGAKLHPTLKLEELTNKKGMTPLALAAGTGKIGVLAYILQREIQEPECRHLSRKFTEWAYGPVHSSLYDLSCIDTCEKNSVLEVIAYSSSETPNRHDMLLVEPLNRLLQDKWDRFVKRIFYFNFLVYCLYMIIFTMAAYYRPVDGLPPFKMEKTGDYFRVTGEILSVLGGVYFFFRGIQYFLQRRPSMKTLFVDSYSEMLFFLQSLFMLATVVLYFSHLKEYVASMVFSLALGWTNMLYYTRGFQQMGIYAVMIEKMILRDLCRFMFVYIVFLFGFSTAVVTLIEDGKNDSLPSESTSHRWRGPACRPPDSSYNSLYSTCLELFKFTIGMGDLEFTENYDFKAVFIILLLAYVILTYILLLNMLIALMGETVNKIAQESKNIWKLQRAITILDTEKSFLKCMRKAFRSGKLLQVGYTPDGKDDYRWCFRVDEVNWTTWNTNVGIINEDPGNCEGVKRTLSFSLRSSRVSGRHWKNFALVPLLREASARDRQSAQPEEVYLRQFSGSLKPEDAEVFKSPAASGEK
Thyrotropin receptor (Homo sapiens), sequence (P16473 whole entry, looked up): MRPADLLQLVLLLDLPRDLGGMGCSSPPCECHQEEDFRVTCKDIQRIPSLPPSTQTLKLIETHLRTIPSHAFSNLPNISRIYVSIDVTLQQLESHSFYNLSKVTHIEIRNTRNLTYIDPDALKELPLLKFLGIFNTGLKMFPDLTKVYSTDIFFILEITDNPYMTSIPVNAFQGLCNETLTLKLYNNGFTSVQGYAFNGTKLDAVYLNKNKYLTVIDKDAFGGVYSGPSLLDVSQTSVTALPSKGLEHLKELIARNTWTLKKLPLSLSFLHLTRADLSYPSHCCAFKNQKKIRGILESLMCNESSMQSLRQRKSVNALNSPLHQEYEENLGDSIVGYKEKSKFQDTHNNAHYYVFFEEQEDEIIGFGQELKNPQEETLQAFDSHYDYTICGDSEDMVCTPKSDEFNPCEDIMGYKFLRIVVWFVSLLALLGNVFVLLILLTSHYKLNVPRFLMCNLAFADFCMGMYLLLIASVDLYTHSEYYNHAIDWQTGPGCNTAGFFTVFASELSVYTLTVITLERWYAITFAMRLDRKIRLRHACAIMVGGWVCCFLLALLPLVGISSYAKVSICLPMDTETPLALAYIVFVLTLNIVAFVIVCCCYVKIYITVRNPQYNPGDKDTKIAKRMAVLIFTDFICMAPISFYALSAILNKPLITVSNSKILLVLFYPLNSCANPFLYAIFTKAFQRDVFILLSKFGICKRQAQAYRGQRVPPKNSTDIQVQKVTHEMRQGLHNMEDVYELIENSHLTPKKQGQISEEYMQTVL

`CCOC(=O)[C@H](CCc1ccccc1)N[C@@H](C)C(=O)N1[C@H](C(=O)O)C[C@H]2CCCC[C@@H]21`: the compound was classed as inactive in [1], in experiment [2], in experiment [3], in experiment [4], in experiment [6] and in experiment [7]. For the same compound, in [5], the Potency entry was “inactive”.

Consider `COc1ccc2c(c1)c1c3n2CCN(C)C3=NCC1`, for which, in experiment [5], the Potency result is “inactive”. Same read-out and setting: as for `O=C(O)c1ccc(S(=O)(=O)N(Cl)Cl)cc1`, the entry is “inactive”; as for `CCN(CC)CCOC(=O)C1(c2ccccc2)CCCC1`, “inactive”. In the case of `CCCCCN=C(N)N/N=C/c1c[nH]c2ccc(OC)cc12`, the Potency entry in experiment [5] was “inactive”.

Turning to `NC(N)=NN=C(/C=C/c1ccc([N+](=O)[O-])o1)/C=C/c1ccc([N+](=O)[O-])o1`, in experiment [5], the Potency entry was “inactive”. As to `Cc1cc(CC(=O)O)c(C)n1-c1ccc(Cl)cc1`, the Potency entry in experiment [5] is “inactive”.

In the case of `CC(=O)OCC1=C(C(=O)O)N2C(=O)[C@@H](NC(=O)CSc3ccncc3)[C@H]2SC1`, the outcome in experiment [8] and in experiment [9] was inactive. Further, the Potency in [10] is 2 µM (active). Turning to `Cc1ccc(O)c([C@H](CCN(C(C)C)C(C)C)c2ccccc2)c1`, in [5], the Potency entry was “inactive”. `CC(C)(C)NC[C@H](O)COc1nsnc1N1CCOCC1`: the compound was called inactive in [1], in experiment [2], in experiment [3], in experiment [4], in [6] and in experiment [7]. Consider `NC(N)=NCc1cccc(I)c1`, for which the compound was classed as inactive in [1], in experiment [8], in experiment [9], in experiment [2], in experiment [3] and in experiment [4]. The compound was called inactive in experiment [6] and in experiment [7]. Besides, the Potency result in [5] was “inactive”. For `NC(=O)c1ccccc1O`, in experiment [5], the Potency result is “inactive”. With `CC(=O)NCCCCCC(=O)O`, the Potency result in experiment [5] is “inactive”. Still for that read-out and setting: with `Cc1cc2c(OCC(CNC(C)(C)C)OC(=O)c3ccccc3)cccc2[nH]1` (configuration not stated) the entry was “inactive”; with `CN(Cc1ccc(C(C)(C)C)cc1)Cc1cccc2ccccc12`, “inactive”; with `COc1cc(C)nc(-n2nc(C)cc2OC)n1`, “inactive”. The same measure, in the same setting: as for `CC[C@H](c1ccc(O)cc1)[C@@H](CC)c1ccc(O)cc1`, the entry is “inactive”; as for `Nc1ccc(C(=O)NCC(=O)O)cc1`, “inactive”.

Consider `O=c1[nH]c(=O)n([C@H]2C[C@H](O)[C@@H](CO)O2)cc1F`, for which the Potency result in experiment [5] is “inactive”. As for `CCCCCCCC/C=C\CCCCCCCCN`, the Potency entry in [5] is “inactive”. Still for that read-out and setting: with `Nc1ccc(S(=O)(=O)Nc2cnc3ccccc3n2)cc1` the entry was “inactive”; with `CC(=O)Oc1ccc(C)cc1`, “inactive”.

Take `CC(C)CCCC(C)N` (configuration not stated): the Potency entry in experiment [5] was “inactive”. `CN1CCC[C@@H]1CCO[C@](C)(c1ccccc1)c1ccc(Cl)cc1`: the Potency entry in experiment [5] is “inactive”. In the case of `Oc1ccc(Cl)cc1Cc1cc(Cl)ccc1O`, in experiment [5], the Potency result was “inactive”. Still for that read-out and setting: as for `CCOC(=O)c1c(N)sc2c1CCN(Cc1ccccc1)C2`, the entry is “inactive”; as for `CN1CCC(OC(c2ccccc2)c2ccccc2)CC1`, “inactive”; as for `O=C(O)Cc1csc(-c2ccc(Cl)cc2)n1`, “inactive”. Turning to `CN(C)CCOC(c1ccc(Cl)cc1)c1ccccn1` (configuration not stated), the Potency entry in experiment [5] is “inactive”. As for `Cc1ccc(-c2ncc(Cl)cc2-c2ccc(S(C)(=O)=O)cc2)cn1`, the Potency entry in experiment [5] is “inactive”. Same read-out and setting: with `COc1cc(N)c(Cl)cc1C(=O)NC1CCN(Cc2ccccc2)CC1` the entry was “inactive”. On the same count and under the same terms, as for `COP(=O)(OC)OC(c1ccc(Cl)cc1)P(=O)(OC)OC` (configuration not stated), the entry is “inactive”.

For the compound `CN=C(N)NCCC[C@H](N)C(=O)O`, the result in [1], in experiment [2], in experiment [3], in experiment [4], in experiment [6] and in experiment [7] was inactive. For the compound `COc1ccc(-c2cc(C(F)F)nn2-c2ccc(S(N)(=O)=O)cc2)cc1F`, the Potency result in experiment [5] is “inactive”. On the same count and under the same terms, with `O=C(NCCc1c[nH]c2ccccc12)c1cccnc1` the entry was “inactive”.

For `O[C@@H](c1cc(C(F)(F)F)nc2c(C(F)(F)F)cccc12)[C@H]1CCCCN1`, the Potency entry in experiment [5] was “inactive”.
